Calpain2 inh = blocks pig calpain II enzyme activity; purified calpain II, fluorogenic peptide substrate, 30 min; inhibition, % at 16 µM; hit rate 0.37% among 220,000;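 active = inhibition above about 50%, limit read from the data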
Mcl1 Noxa PPI = disrupts binding of human Mcl-1 to Noxa peptide. hit rate 1.5% among 220,000. inhibition, % at 21.7 µM. Q07820. TR-FRET Mcl-1/Noxa peptide binding, 2 h;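 active = compounds that cut the protein-peptide binding signal by more than 50% relative to plate controls in a single-dose test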;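 also: His-tagged Mcl-1 with rhodamine Noxa BH3 peptide and terbium anti-His antibody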
Target sequence (Q07820 whole entry, looked up): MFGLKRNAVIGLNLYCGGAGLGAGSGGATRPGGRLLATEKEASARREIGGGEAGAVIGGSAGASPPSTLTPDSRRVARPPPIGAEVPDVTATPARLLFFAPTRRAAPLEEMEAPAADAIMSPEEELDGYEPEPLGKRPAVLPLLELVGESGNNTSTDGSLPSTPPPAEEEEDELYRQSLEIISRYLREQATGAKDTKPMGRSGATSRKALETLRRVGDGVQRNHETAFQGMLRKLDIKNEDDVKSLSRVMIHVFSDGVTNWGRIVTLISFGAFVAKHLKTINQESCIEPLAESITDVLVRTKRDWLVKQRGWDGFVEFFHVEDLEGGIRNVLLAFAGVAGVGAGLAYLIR
Bim-Mcl-1 = disrupts Bim peptide binding to human Mcl-1 | Q07820 | Bead-based flow cytometry, Bim peptide-Mcl-1 binding | inhibition, % at 10 µM | hit rate 0.1% among 190,000; in the data active = inhibition above about 40%
TNF necrop inh = TNF-alpha cell death inhibition in Jurkat FADD-/- cells; Jurkat FADD-/- TNF necroptosis rescue, ATP luminescence, 24 h; 0 = TNF only, 100 = no-TNF cells; activation (protection from cell death), % at 10 µM; hit rate 0.068% among 220,000; AID 463075;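 active = activation, meaning protection from cell death, of at least 50% relative to plate controls; inactive = activation below 50%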;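 also: necroptosis triggered by 40 ng/mL TNF-alpha added together with compound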
zVAD death inh = L929 zVAD cell death inhibition; L929 zVAD necroptosis rescue, ATP luminescence, 24 h; with zVAD 60 µM; viability rescue, % at 10 µM; hit rate 0.38% among 220,000;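 active = activation, scaled between plate controls, above about 75%, limit read from the data; inactive = activation under that limit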
Mcl1 Bid PPI = disrupts binding of human Mcl-1 to Bid peptide | Q07820 | TR-FRET Mcl-1/Bid-Dy647 peptide binding, 1536-well | inhibition, % at 21.7 µM | hit rate 0.97% among 220,000 | AID 1021;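 active = compounds that cut the binding signal by more than half at the single screening dose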;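 also: His-tagged Mcl-1 with europium anti-His antibody binding Bid BH3 peptide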
Hits are given with their value. Most compounds without a hit are left out; they make up all but 2.8% or so of the library.

Screening O=C1Nc2ccccc2/C1=C/c1cnc(-c2ccccc2)[nH]1 returned Calpain2 inh inactive, Mcl1 Noxa PPI 65.1, TNF necrop inh inactive, zVAD death inh inactive and Mcl1 Bid PPI inactive.
For CC1Cc2ccccc2N1C(=S)NC(=O)c1ccco1 (centres undefined) the results were Calpain2 inh 52, Mcl1 Noxa PPI inactive, Bim-Mcl-1 inactive, TNF necrop inh inactive, zVAD death inh inactive and Mcl1 Bid PPI inactive.
`CC(C)CC(=O)NC1(C(F)(F)F)C(=O)N(CC(C)C)C2=C1C(=O)CC(C)(C)C2` (centres undefined) gave Calpain2 inh inactive, Mcl1 Noxa PPI inactive, Bim-Mcl-1 inactive, TNF necrop inh inactive, zVAD death inh inactive and Mcl1 Bid PPI inactive.
For CCN(CC)C(=O)CSc1nc2sc3c(c2c(=O)n1-c1ccc(C)cc1)CC(C)(C)SC3 the results were Calpain2 inh inactive, Mcl1 Noxa PPI inactive, Bim-Mcl-1 inactive, TNF necrop inh inactive, zVAD death inh inactive and Mcl1 Bid PPI inactive.
`Cc1ccc(C23CC4CC(CC(C(=O)N5CCOCC5)(C4)C2)C3)cc1` gave Calpain2 inh inactive, Mcl1 Noxa PPI inactive, Bim-Mcl-1 inactive, TNF necrop inh inactive, zVAD death inh inactive and Mcl1 Bid PPI 58.
Screening O=C(COc1ccccc1)N1CCN(S(=O)(=O)c2cccc([N+](=O)[O-])c2)CC1 returned Calpain2 inh inactive, Mcl1 Noxa PPI inactive, Bim-Mcl-1 inactive, TNF necrop inh inactive, zVAD death inh inactive and Mcl1 Bid PPI inactive.
Screening Cc1cccc(NC(=O)CSc2nc(N)cc(N)n2)c1 returned Calpain2 inh inactive, Mcl1 Noxa PPI inactive, Bim-Mcl-1 inactive, TNF necrop inh inactive, zVAD death inh inactive and Mcl1 Bid PPI inactive.
`Cc1ccccc1Nc1nnc(SCC(=O)NCc2ccco2)s1` gave Calpain2 inh inactive, Mcl1 Noxa PPI 60.6, Bim-Mcl-1 inactive, TNF necrop inh inactive, zVAD death inh inactive and Mcl1 Bid PPI inactive.
`O=CN/C=C/c1cc(O)ccc1O` gave Calpain2 inh inactive, Mcl1 Noxa PPI 57.3, TNF necrop inh inactive, zVAD death inh inactive and Mcl1 Bid PPI inactive.
Screening O=C(CSc1nc2ccccc2s1)NC(=O)NCc1ccco1 returned Calpain2 inh inactive, Mcl1 Noxa PPI 54.5, Bim-Mcl-1 inactive, TNF necrop inh inactive, zVAD death inh inactive and Mcl1 Bid PPI inactive.
`Cc1noc(NS(=O)(=O)c2ccc(NC(=O)c3ccc(N4C(=O)c5ccccc5C4=O)cc3)cc2)c1C` gave Calpain2 inh 82.5, Mcl1 Noxa PPI inactive, Bim-Mcl-1 inactive, TNF necrop inh inactive, zVAD death inh inactive and Mcl1 Bid PPI inactive.
`COc1ccc(C(=O)Nc2ccc(C(=O)OCC(=O)c3cccc4ccccc34)cc2)cc1` gave Calpain2 inh inactive, Mcl1 Noxa PPI inactive, Bim-Mcl-1 44, TNF necrop inh inactive, zVAD death inh inactive and Mcl1 Bid PPI inactive.
Screening NNC(=O)c1cccc(O)c1 returned Calpain2 inh inactive, Mcl1 Noxa PPI inactive, Bim-Mcl-1 inactive, TNF necrop inh inactive, zVAD death inh inactive and Mcl1 Bid PPI inactive.
C=CCNC(=S)N/N=C/c1ccc(C)c([N+](=O)[O-])c1 was read as Calpain2 inh 52, Mcl1 Noxa PPI inactive, Bim-Mcl-1 inactive, TNF necrop inh inactive, zVAD death inh inactive and Mcl1 Bid PPI inactive.
CCOC(=O)N1CCN(C(=O)c2ccc(CS(=O)(=O)c3ccccc3OC)o2)CC1 was read as Calpain2 inh inactive, Mcl1 Noxa PPI 59, Bim-Mcl-1 inactive, TNF necrop inh inactive, zVAD death inh inactive and Mcl1 Bid PPI inactive.
For Cc1cccc(C)c1NC(=O)CNCC(=O)N(C)C the results were Calpain2 inh inactive, Mcl1 Noxa PPI inactive, Bim-Mcl-1 inactive, TNF necrop inh inactive, zVAD death inh inactive and Mcl1 Bid PPI inactive.
CCN1CCN(Cc2ccc(NC(=O)c3cc(NC(=O)c4ccc5n[nH]nc5c4)cc(OC)c3)cc2C(F)(F)F)CC1 was read as Calpain2 inh inactive, Mcl1 Noxa PPI inactive, TNF necrop inh inactive, zVAD death inh inactive and Mcl1 Bid PPI inactive.
Screening CC(=O)Nc1ccc(S(=O)(=O)NCC(CCC(=O)O)C(F)(F)F)cc1 (centres undefined) returned Calpain2 inh inactive, Mcl1 Noxa PPI 60.0, Bim-Mcl-1 inactive, TNF necrop inh inactive, zVAD death inh inactive and Mcl1 Bid PPI inactive.
For COc1ccc(NS(=O)(=O)c2cccc(NC(=O)CCC(=O)c3ccc(Cl)cc3)c2)cc1 the results were Calpain2 inh inactive, Mcl1 Noxa PPI inactive, Bim-Mcl-1 inactive, TNF necrop inh inactive, zVAD death inh inactive and Mcl1 Bid PPI 96.2.
Cc1cccc(Nc2sc(C(=O)c3cc4cc(Cl)ccc4o3)c(N)c2C#N)c1 was read as Calpain2 inh inactive, Mcl1 Noxa PPI 67.8, TNF necrop inh inactive, zVAD death inh inactive and Mcl1 Bid PPI 65.8.
`COC(=O)c1cc(O)cc(OC)c1Oc1cc(C)cc(O)c1C(=O)O` gave Calpain2 inh inactive, Mcl1 Noxa PPI 85.0, TNF necrop inh inactive, zVAD death inh inactive and Mcl1 Bid PPI inactive.
For CC(=O)NC(CCS(C)(=O)=O)C(=O)Nc1ccc(Oc2ccccc2)cc1 (centres undefined) the results were Calpain2 inh inactive, Mcl1 Noxa PPI inactive, Bim-Mcl-1 inactive, TNF necrop inh inactive, zVAD death inh inactive and Mcl1 Bid PPI inactive.
`CC(C)CCOc1ccc(/C=C2\CCn3c2nc2cc(C(=O)O)ccc2c3=O)cc1` gave Calpain2 inh inactive, Mcl1 Noxa PPI 78, Bim-Mcl-1 inactive, TNF necrop inh inactive, zVAD death inh inactive and Mcl1 Bid PPI inactive.
`COc1ccc(CN2CNc3c(c(=O)n(C)c(=O)n3C)C2)cc1` gave Calpain2 inh inactive, Mcl1 Noxa PPI inactive, Bim-Mcl-1 inactive, TNF necrop inh inactive and Mcl1 Bid PPI inactive.
`CN(C)c1ccc(/C=C2\SC(=O)N(CCc3nnc(N)s3)C2=O)cc1` gave Calpain2 inh inactive, Mcl1 Noxa PPI 67.2, TNF necrop inh inactive, zVAD death inh inactive and Mcl1 Bid PPI inactive.
For CCOc1cc(S(=O)(=O)Nc2ccc(Cl)cn2)ccc1F the results were Calpain2 inh inactive, Mcl1 Noxa PPI inactive, Bim-Mcl-1 inactive, TNF necrop inh inactive, zVAD death inh inactive and Mcl1 Bid PPI inactive.
For Cc1ccc(OCCCC(=O)Nc2ccc(Br)cc2)cc1 the results were Calpain2 inh inactive, Mcl1 Noxa PPI inactive, Bim-Mcl-1 inactive, TNF necrop inh inactive, zVAD death inh inactive and Mcl1 Bid PPI inactive.
O=C(Nc1nc2ccccc2s1)c1ccccc1 was read as Calpain2 inh inactive, Mcl1 Noxa PPI inactive, Bim-Mcl-1 inactive, TNF necrop inh inactive, zVAD death inh inactive and Mcl1 Bid PPI inactive.
`NS(=O)(=O)c1ccc(-c2ccc(/C=C3\C(=O)Nc4cc(Cl)ccc43)o2)cc1` gave Calpain2 inh inactive, Mcl1 Noxa PPI 63, Bim-Mcl-1 inactive, TNF necrop inh inactive, zVAD death inh inactive and Mcl1 Bid PPI inactive.
For CCN(CC)S(=O)(=O)c1ccc(C(=O)NCCc2ccccn2)cc1 the results were Calpain2 inh inactive, Mcl1 Noxa PPI inactive, Bim-Mcl-1 inactive, TNF necrop inh inactive, zVAD death inh inactive and Mcl1 Bid PPI inactive.
For CC(=O)Nc1cc([N+](=O)[O-])ccc1N1CCOCC1 the results were Calpain2 inh inactive, Mcl1 Noxa PPI inactive, Bim-Mcl-1 inactive, TNF necrop inh inactive, zVAD death inh inactive and Mcl1 Bid PPI inactive.
